Inconclusive results are not listed. Active and inactive are the calls of the source. Calls come from the whole dose curve; as a rule, active = well fitted curve in the direction sought with a large enough effect; inconclusive = small, poorly fitted or top-dose-only effect, or another doubt; inactive = no such curve, though single readings can be large; an effect the other way counts as inactive or inconclusive.
Columns and labels:
[1] = system: HACAT; assay: qHTS assay to identify novel small-molecules to repurpose for Merkel cell carcinoma treatment (AID 1296009); conditions: MCC and control cell lines, CellTiter-Glo viability, 72 h; at 44.8 µM (top of the series) unless noted; note: nearly all actives have a fitted effect of over 60% in size
Summary of the method: (§1)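 Cells exposed to NPC (8-point) and MIPE (11-point) compound dilutions for 72 hr at 37 degree celsius; viability read by CellTiter-Glo luminescence, normalized to no-cell and DMSO in-plate controls.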

[2] = system: C33A; assay: Primary qHTS to identify gynecologic anti-cancer compounds using libraries of approved drugs and bioactive compounds (AID 1345084); conditions: Gynecologic cancer cell panel viability, ATPlite luminescence, 48 h; series mostly up to 57.5 µM; note: % is set by controls: 0 for no effect and ±100 for the full control effect; nearly all actives have a fitted effect of over 55% in size
Summary of the method: (§2)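 48 h compound exposure at 37 C, 5% CO2; five-point qHTS. ATPlite luminescence readout of cell ATP.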

[3] = system: CASKI; assay: as above; conditions: Gynecologic cancer cell panel viability, ATPlite luminescence, 48 h; series mostly up to 57.5 µM
Summary of the method: as §2

[4] = system: Es-2; assay: as above; conditions: Gynecologic cancer cell panel viability, ATPlite luminescence, 48 h; series mostly up to 57.5 µM
Summary of the method: as §2

[5] = system: HeLa; assay: as above; conditions: Gynecologic cancer cell panel viability, ATPlite luminescence, 48 h; series mostly up to 57.5 µM
Summary of the method: as §2

[6] = system: Hek293T; assay: as above; conditions: Gynecologic cancer cell panel viability, ATPlite luminescence, 48 h, control line for the selectivity index; series mostly up to 57.5 µM
Summary of the method: as §2

[7] = system: JEG-3; assay: as above; conditions: Gynecologic cancer cell panel viability, ATPlite luminescence, 48 h; series mostly up to 57.5 µM
Summary of the method: as §2

[8] = system: CAOV3; assay: as above; conditions: Gynecologic cancer cell panel viability, ATPlite luminescence, 48 h; series mostly up to 57.5 µM
Summary of the method: as §2

[9] = system: HEK293T; assay: qHTS assay to identify novel small-molecules to repurpose for Merkel cell carcinoma treatment (AID 1296009); conditions: MCC and control cell lines, CellTiter-Glo viability, 72 h; at 44.8 µM (top of the series) unless noted; note: nearly all actives have a fitted effect of over 60% in size
Summary of the method: as §1

CC(C)c1ccc2c(c1)C(O)CC1C(C)(C(=O)O)CCCC21C (configuration not stated)
inactive: outcome [1] | Potency [2] | outcome [3] | Potency [4] | Potency [5] | Potency [6] | Potency [7]

Cc1nc(-c2cccnc2)sc1C(=O)Nc1ccccc1-c1cn2c(CN3CCOCC3)csc2n1
inactive: outcome [1] | Potency [2] | Potency [8] | Potency [4] | Potency [5] | Potency [6] | Potency [7]

N#Cc1cc(-c2n[nH]c(-c3ccncc3)n2)ccn1
inactive: outcome [1] | Potency [2] | Potency [8] | outcome [3] | Potency [4] | Potency [5] | Potency [6] | Potency [7]

Cc1ncc([N+](=O)[O-])n1C[C@H](O)CN1CCOCC1
inactive: outcome [1] | Potency [2] | Potency [8] | outcome [3] | Potency [4] | Potency [5] | Potency [6] | Potency [7]

COC(=O)C1=COC(O[C@@H]2O[C@H](COC(=O)/C=C/c3ccc(O)cc3)[C@@H](O)[C@H](O)[C@H]2O)C2C(CO)=CCC12 (some centres not stated)
inactive: outcome [1] inactive [at 17.4 µM] | Potency [2] | Potency [8] | outcome [3] | Potency [4] | Potency [5] | Potency [7]

CC1(C)C2CCC1(C)C(OC(=O)C(O)(CC(=O)O)CC(=O)O)C2 (configuration not stated)
inactive: outcome [1] | Potency [2] | Potency [8] | outcome [3] | Potency [4] | Potency [5] | Potency [7]

O=C(N[C@@H]1CC[C@@H](c2cccc(F)c2F)CN(CC(F)(F)F)C1=O)N1CCC(n2c(=O)[nH]c3ncccc32)CC1
inactive: outcome [1] | Potency [2] | outcome [3] | Potency [4] | Potency [5] | Potency [6] | Potency [7]

CC1OC(OC2C(OC3C(O[C@H]4CC[C@@]5(C)C(CC[C@]6(C)C5C(=O)CC5=C7CC(C)(C)CC(O)[C@]7(C)CC[C@]56C)C4(C)C)OC(C(=O)O)C(O)C3O)OCC(O)C2O)C(O)C(O)C1O (some centres not stated)
inactive: outcome [1] inactive [at 9.27 µM] | activity change, negative = cytotoxicity [2] 2.35% [at 11.6 µM] | activity change, negative = cytotoxicity [3] 14.8% [at 11.6 µM] | activity change, negative = cytotoxicity [4] -7.45% [at 11.6 µM] | activity change, negative = cytotoxicity [5] 0.531% [at 11.6 µM] | activity change, negative = cytotoxicity [6] -3% [at 11.6 µM] | activity change, negative = cytotoxicity [7] -0.413% [at 11.6 µM]

CCOc1nc2c(N)ncnc2n1CC
inactive: outcome [1] | Potency [2] | outcome [3] | Potency [4] | Potency [5] | Potency [6] | Potency [7]

C[C@H]1[C@H](C)CC[C@]2(C(=O)O)CC[C@]3(C(=O)O)C(=CCC4[C@@]5(C)CC[C@H](O[C@@H]6O[C@@H](C)[C@H](O)[C@@H](O)[C@H]6O)C(C)(C)C5CC[C@]43C)[C@H]12 (some centres not stated)
inactive: outcome [1] inactive [at 17.4 µM] | Potency [2] | Potency [8] | Potency [4] | Potency [5] | Potency [6] | Potency [7]

CC(C)(O)C1OC1C1=CC(=O)C2(C)OC2C1O (configuration not stated)
inactive: outcome [1] | Potency [2] | Potency [8] | Potency [4] | Potency [5] | Potency [6] | Potency [7]

CC[C@@H]1C(=O)O[C@]23C=C[C@@H]4C(C(=O)OC)=CO[C@H](O[C@@H]12)[C@@H]43
inactive: outcome [1] | Potency [2] | Potency [8] | Potency [4] | Potency [6]

CC1(C)OC(=O)C=C[C@@]2(C)C1CC(=O)[C@]1(C)C2CC[C@@]2(C)[C@H](c3ccoc3)OC(=O)[C@H]3O[C@]321 (some centres not stated)
inactive: outcome [1] inactive [at 17.4 µM] | Potency [2] | outcome [3] | Potency [4] | Potency [5] | Potency [6] | Potency [7]

O=C(OC[C@H]1O[C@H](O[C@H]2CO[C@H](CO)[C@@H](O)[C@@H]2O)[C@H](O)[C@@H](O)[C@H]1O)c1ccccc1
inactive: outcome [9] inactive [at 17.4 µM] | Potency [2] | Potency [8] | outcome [3] | Potency [4] | Potency [5] | Potency [6] | Potency [7]

COc1cc(/C=C/C(=O)O[C@@H]2O[C@H](CO)[C@@H](O)[C@H](O)[C@H]2O)ccc1O
inactive: outcome [9] | Potency [2] | Potency [8] | outcome [3] | Potency [4] | Potency [5] | Potency [6] | Potency [7]

C/C=C(/C)C(=O)OC1C(OC(C)=O)C23C(O)OC4(CCC5C6(C)CCC(OC7OC(C(=O)O)C(O)C(OC8OC(CO)C(O)C(O)C8OC8OC(C)C(O)C(O)C8OC8OCC(O)C(O)C8O)C7OC7OC(CO)C(O)C(O)C7O)C(C)(C)C6CCC5(C)C4(C)CC2OC(C)=O)C3CC1(C)C (configuration not stated)
inactive: outcome [9] inactive [at 9.27 µM] | activity change, negative = cytotoxicity [2] 8.72% [at 6.55 µM] | activity change, negative = cytotoxicity [8] 8.69% [at 6.55 µM] | activity change, negative = cytotoxicity [3] 1.53% [at 6.55 µM] | activity change, negative = cytotoxicity [4] 1.17% [at 6.55 µM] | activity change, negative = cytotoxicity [5] -3.79% [at 6.55 µM] | activity change, negative = cytotoxicity [6] -2.54% [at 6.55 µM] | activity change, negative = cytotoxicity [7] 2.12% [at 6.55 µM]

CC1=C2CC(=O)C(C)CC/C=C(\C)CC2OC1=O (configuration not stated)
inactive: outcome [1] | Potency [8] | outcome [3] | Potency [4] | Potency [5] | Potency [6] | Potency [7]

From PubChem BioAssay (NCATS)
